# Test results published in PubChem BioAssay (EPA / NIEHS).
# “And” between values parts separate entries of the source, which are not always exact repeats. Equal values may be shown once. Results filed as inconclusive are left out. The source made the active and inactive calls. Rule for the calls: active = hit-call score of the fitted dose curve at least 0.9, where 1 is the maximum; inconclusive = response in the unintended direction; inactive = score below 0.9.
# Target: rat CYP2D2, Cyp2d26 (gene 25053) (UniProt P10634)
# Assay: NVS_ADME_rCYP2D2: NovaScreen (NVS) CYP450-related Enzyme Activity (ADME) Assay for rat CYP2D2 (AID 2283124)
# Outline: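 Single-concentration duplicate testing at 10 uM, followed by concentration-response (top 20 uM) for chemicals passing threshold. Enzyme activity of the recombinant rat isoform measured by fluorescence after 0.75 h, acetonitrile as baseline.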
# Chain of rat CYP2D2, Cyp2d26 (gene 25053) (P10634 whole entry, looked up): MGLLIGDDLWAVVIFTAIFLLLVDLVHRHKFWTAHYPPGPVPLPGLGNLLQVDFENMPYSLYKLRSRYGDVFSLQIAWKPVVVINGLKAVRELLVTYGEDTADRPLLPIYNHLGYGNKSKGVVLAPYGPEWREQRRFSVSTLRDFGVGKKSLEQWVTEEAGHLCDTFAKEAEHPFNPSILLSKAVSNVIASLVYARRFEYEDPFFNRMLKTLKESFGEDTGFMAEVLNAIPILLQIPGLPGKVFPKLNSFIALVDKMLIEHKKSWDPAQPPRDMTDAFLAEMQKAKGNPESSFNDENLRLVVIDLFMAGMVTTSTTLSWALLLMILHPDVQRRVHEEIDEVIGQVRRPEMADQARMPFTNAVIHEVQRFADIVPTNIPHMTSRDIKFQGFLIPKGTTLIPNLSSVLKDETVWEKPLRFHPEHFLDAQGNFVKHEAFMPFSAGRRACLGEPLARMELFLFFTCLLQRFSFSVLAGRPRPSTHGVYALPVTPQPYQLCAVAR
Structure (SMILES),AC50,outcome
Oc1ccc(C(c2ccc(O)cc2)C(Cl)(Cl)Cl)cc1,2.74 µM (active),–
CCCCOCCOCCOCc1cc2c(cc1CCC)OCO2,–,inactive
C=CCOC(Cn1ccnc1)c1ccc(Cl)cc1Cl (stereo not given),0.125 µM (active),–
COC(=O)CSc1cc(N=c2sc(=O)n3n2CCCC3)c(F)cc1Cl,–,inactive

# Target: rat CYP3A2, Cyp3a2 (gene 266682) (UniProt P05183)
# Assay: NVS_ADME_rCYP3A2: NovaScreen (NVS) CYP450-related Enzyme Activity (ADME) Assay for rat CYP3A2 (AID 2283128)
# Method: NVS_ADME_rCYP3A2 is a biochemical, single-readout assay that uses extracted gene-proteins in a cell-free assay. Measurements were taken 0.5 hour after chemical dosing in a 96-well plate.NVS_ADME_rCYP3A2 is one of one assay component(s) measured or calculated from the NVS_ADME_rCYP3A2 assay. It is designed to make measurements of enzyme activity, a form of enzyme reporter, as detected with fluorescence intensity signals by Fluorescence technology.Data from the assay component NVS_ADME_rCYP3A2 was analyzed into 1 assay endpoint. This assay endpoint, NVS_ADME_rCYP3A2, was analyzed in the positive analysis fitting direction relative to Acetonitrile as the negative control and baseline of activity. Using a type of enzyme reporter, loss-of-signal activity can be used to understand changes in the enzymatic activity as they relate to the gene Cyp3a2. Furthermore, this assay endpoint can be referred to as a primary readout, because this assay has produced multiple assay endpoints where this one serves a enzymatic activity function. To generalize the intended target to other relatable targets, this assay endpoint is annotated to the cyp intended target family, where the subfamily is xenobiotic metabolism.
# Binding assays used specific radioligands (tritiated, iodinated) with non-radioactive competitive displacement ligands in agonist or antagonist protocols (as indicated) and various reference compounds and inhibitors to titrate specific binding to receptors and transporters. Most enzyme assays (CYPs, kinases, phosphatases, proteases, HDACs) used recombinant protein and specific substrates (fluorescence mostly, some colorimetric and radioactive) and inhibitors, followed by a biochemical separation of substrate and product. All assays for the biochemical HTS were initially run in duplicate at a single concentration (10 uM for CYP450 assays and 25 uM for all others). Assay-chemical combinations meeting a pre-defined threshold (e.g., 30% inhibition and other criteria defined below) were then run in singleton concentration-response format with maximum concentration of 20 uM for CYPs and 50 uM for all others. Each assay was run with positive and negative controls, and concurrent controls on every plate. The follow-up (secondary) screen tested active chemical-pairs in concentration series, as well as a few additional assays not tested in the primary screen, some selected negative inactives, and several cases re-run in the concentration series for confirmatory purposes.
# Chain of rat CYP3A2, Cyp3a2 (gene 266682) (P05183 whole entry, looked up): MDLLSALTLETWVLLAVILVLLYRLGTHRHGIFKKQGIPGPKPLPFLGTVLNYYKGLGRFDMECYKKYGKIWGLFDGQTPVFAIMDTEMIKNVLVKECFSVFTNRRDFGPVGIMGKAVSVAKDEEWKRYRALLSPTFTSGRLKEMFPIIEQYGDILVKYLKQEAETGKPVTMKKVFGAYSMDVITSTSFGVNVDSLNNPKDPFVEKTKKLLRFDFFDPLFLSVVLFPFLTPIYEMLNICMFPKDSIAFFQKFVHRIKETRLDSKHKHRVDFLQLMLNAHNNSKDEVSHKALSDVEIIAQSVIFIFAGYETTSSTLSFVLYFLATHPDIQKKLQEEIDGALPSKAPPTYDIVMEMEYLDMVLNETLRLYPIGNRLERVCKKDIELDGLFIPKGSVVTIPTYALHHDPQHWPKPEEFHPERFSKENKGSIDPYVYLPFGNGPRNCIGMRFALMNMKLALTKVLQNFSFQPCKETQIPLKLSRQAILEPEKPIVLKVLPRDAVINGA
row,Structure (SMILES),AC50
1,CSC(=O)c1cccc2nnsc12,1.79 µM (active)
2,Oc1ccc(C(c2ccc(O)cc2)C(Cl)(Cl)Cl)cc1,2.7 µM (active)
3,CC(C)(c1ccc(O)cc1)c1ccc(O)cc1,8.05 µM (active)
4,CCCCC(CC)CN1C(=O)C2C3C=CC(C3)C2C1=O (stereo not given),6.87 µM (active)
5,CCCCOCCOCCOCc1cc2c(cc1CCC)OCO2,4.85 µM (active)
6,CCN(Cc1c(F)cccc1Cl)c1c([N+](=O)[O-])cc(C(F)(F)F)cc1[N+](=O)[O-],4.04 µM (active)
7,CC(C)(C)[C@@H](O)[C@@H](Cc1ccc(Cl)cc1)n1cncn1,4.88 µM (active)
8,N#CSCSc1nc2ccccc2s1,7.06 µM (active)
9,C=CCOC(Cn1ccnc1)c1ccc(Cl)cc1Cl (stereo not given),0.874 µM (active)

# Target: human Caspase 5 (CASP5), CASP5 (gene 838) (UniProt P51878)
# Assay: NVS_ENZ_hCASP5: NovaScreen (NVS) Enzymatic Assay for human Caspase 5 (CASP5) (AID 2283137)
# Outline: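 Chemicals were first tested in duplicate at 25 uM against recombinant caspase 5 from E. coli. Activity was read by fluorescence intensity 2 hours after dosing. Those passing a preset inhibition threshold were retested in singleton concentration-response up to 50 uM.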
# Chain of human Caspase 5 (CASP5), CASP5 (gene 838) (P51878 whole entry, looked up): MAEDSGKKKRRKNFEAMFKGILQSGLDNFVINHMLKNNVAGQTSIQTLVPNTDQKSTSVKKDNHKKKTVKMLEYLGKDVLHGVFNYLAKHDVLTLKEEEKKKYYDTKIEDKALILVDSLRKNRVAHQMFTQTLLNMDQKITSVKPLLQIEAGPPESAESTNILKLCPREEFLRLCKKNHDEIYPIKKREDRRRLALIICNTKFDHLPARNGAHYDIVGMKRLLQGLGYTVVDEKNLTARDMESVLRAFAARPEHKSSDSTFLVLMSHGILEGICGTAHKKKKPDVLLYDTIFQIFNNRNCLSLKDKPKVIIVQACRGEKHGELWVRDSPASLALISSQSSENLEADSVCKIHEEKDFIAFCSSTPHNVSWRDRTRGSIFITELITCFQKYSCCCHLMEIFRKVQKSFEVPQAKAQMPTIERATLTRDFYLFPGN
Structure (SMILES),AC50,outcome
O=C(O)C1(C(=O)Nc2ccc(Cl)cc2Cl)CC1,3.02 µM (active),–
N[C@@H](Cc1cc(I)c(Oc2ccc(O)c(I)c2)c(I)c1)C(=O)O,8.73 µM (active),–
Oc1ccc(C(c2ccc(O)cc2)C(Cl)(Cl)Cl)cc1,10.1 µM (active),–
S=C([S-])NCCNC(=S)[S-].[Mn+2],15.1 µM (active),–
CCC(O)=C1C(=O)CC(C(=O)O)CC1=O (stereo not given),–,inactive

# Target: human AKT serine/threonine Kinase 1 (AKT1), AKT1 (gene 207) (UniProt P31749)
# Assay: NVS_ENZ_hAKT1: NovaScreen (NVS) Enzymatic Assay for human AKT serine/threonine Kinase 1 (AKT1) (AID 2283138)
# Outline: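 Compounds were first tested in duplicate at 25 uM, and those passing a threshold such as 30% inhibition were run in concentration-response to a maximum of 50 uM. Enzyme activity was measured after 1 h by fluorescence following substrate/product mobility-shift separation.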
# Chain of human AKT serine/threonine Kinase 1 (AKT1), AKT1 (gene 207) (P31749 whole entry, looked up): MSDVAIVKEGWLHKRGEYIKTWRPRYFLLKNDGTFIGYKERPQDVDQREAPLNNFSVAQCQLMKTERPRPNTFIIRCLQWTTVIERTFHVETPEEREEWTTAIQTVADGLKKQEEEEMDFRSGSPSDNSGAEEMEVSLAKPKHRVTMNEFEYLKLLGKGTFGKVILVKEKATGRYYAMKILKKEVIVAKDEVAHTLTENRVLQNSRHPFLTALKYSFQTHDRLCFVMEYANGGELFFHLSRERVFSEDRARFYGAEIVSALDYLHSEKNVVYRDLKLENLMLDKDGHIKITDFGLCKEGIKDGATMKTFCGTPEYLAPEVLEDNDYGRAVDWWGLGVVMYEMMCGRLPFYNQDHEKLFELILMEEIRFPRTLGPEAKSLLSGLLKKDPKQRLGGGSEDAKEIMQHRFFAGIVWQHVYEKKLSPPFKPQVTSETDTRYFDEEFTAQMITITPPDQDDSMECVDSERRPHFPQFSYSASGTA
Structure (SMILES),AC50,outcome
S=C(S)NCCNC(=S)S.[Mn+2].[S-]C([S-])=NCCN=C([S-])[S-].[Zn+2],683 nM (active) and 1.49 µM (active),–
CCCCOC(=O)[C@@H](C)Oc1ccc(Oc2ccc(C(F)(F)F)cn2)cc1,–,inactive
O=C(Nc1ccc([N+](=O)[O-])cc1Cl)c1cc(Cl)ccc1O,–,inactive
S=C([S-])NCCNC(=S)[S-].[Mn+2],1.05 µM (active),–
COc1nc(C)nc(NC(=O)NS(=O)(=O)c2ccccc2OCCCl)n1,–,inactive
CN(C)C(=O)Nc1ccc(Cl)c(Cl)c1,–,inactive
CC(C)CCCCCCc1ccc(O)cc1,–,inactive

# Target: human Beta-secretase (BACE), BACE1 (gene 23621) (UniProt P56817)
# Assay: NVS_ENZ_hBACE: NovaScreen (NVS) Enzymatic Assay for human Beta-secretase (BACE) (AID 2283140);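 note: hits are inhibitors that reduce fluorescent substrate signal versus DMSO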
# Outline: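 Fluorescence intensity read-out of protease activity defines this endpoint; signal loss relative to DMSO baseline marks inhibition. Recombinant enzyme from SF9 cells, cell-free format, 1 h exposure. Single-concentration duplicate screen (25 uM) precedes concentration-series follow-up.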
# Chain of human Beta-secretase (BACE), BACE1 (gene 23621) (P56817 whole entry, looked up): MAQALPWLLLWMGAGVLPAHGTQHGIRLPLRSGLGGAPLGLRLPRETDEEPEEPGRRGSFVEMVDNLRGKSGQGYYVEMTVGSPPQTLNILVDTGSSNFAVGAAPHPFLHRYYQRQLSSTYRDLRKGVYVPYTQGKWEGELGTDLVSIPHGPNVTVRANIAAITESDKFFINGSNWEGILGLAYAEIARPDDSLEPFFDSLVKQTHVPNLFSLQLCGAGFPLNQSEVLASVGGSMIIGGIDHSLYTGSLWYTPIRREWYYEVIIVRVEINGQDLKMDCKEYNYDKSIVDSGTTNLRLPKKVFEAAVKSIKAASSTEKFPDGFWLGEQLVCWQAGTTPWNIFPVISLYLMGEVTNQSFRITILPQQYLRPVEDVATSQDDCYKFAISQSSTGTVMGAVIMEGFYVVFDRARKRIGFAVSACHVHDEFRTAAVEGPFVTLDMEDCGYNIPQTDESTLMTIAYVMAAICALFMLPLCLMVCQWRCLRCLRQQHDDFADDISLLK
Structure (SMILES),AC50,outcome
N[C@@H](Cc1cc(I)c(Oc2ccc(O)c(I)c2)c(I)c1)C(=O)O,25.9 µM (active),–
S=C(S)NCCNC(=S)S.[Mn+2].[S-]C([S-])=NCCN=C([S-])[S-].[Zn+2],9.11 µM (active),–
Oc1ccc(C(c2ccc(O)cc2)C(Cl)(Cl)Cl)cc1,4.96 µM (active),–
CCCCOC(=O)[C@@H](C)Oc1ccc(Oc2ccc(C(F)(F)F)cn2)cc1,–,inactive
S=C([S-])NCCNC(=S)[S-].[Mn+2],17.6 µM (active),–
